PubChem BioAssay (EPA / NIEHS)
Activity calls are given as the source filed them. How the source made its calls: active means hit-call score of the fitted dose curve at least 0.9, where 1 is the maximum; inactive means score below 0.9.

These compounds were tested against Transcriptional activator Myb (Homo sapiens) (UniProt P10242) (assay: ATG_Myb_CIS: Attagene CIS-FACTORIAL HepG2 Assay for human Myeloblastosis (Myb) Proto-Oncogene Transcription Factor (AID 2282986)). Conditions: HepG2 Attagene CIS-FACTORIAL Myb reporter transcription; actives raise or lower the signal.
Summary of the method: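 Reporter transcript levels, quantified by fluorescent RT-PCR and capillary electrophoresis, serve as the read-out. Transfected HepG2 cells carrying cis-promoter reporter units are dosed for 24 hours, and curves are fitted bidirectionally against DMSO controls.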

Transcriptional activator Myb (Homo sapiens), sequence (P10242 whole entry, looked up): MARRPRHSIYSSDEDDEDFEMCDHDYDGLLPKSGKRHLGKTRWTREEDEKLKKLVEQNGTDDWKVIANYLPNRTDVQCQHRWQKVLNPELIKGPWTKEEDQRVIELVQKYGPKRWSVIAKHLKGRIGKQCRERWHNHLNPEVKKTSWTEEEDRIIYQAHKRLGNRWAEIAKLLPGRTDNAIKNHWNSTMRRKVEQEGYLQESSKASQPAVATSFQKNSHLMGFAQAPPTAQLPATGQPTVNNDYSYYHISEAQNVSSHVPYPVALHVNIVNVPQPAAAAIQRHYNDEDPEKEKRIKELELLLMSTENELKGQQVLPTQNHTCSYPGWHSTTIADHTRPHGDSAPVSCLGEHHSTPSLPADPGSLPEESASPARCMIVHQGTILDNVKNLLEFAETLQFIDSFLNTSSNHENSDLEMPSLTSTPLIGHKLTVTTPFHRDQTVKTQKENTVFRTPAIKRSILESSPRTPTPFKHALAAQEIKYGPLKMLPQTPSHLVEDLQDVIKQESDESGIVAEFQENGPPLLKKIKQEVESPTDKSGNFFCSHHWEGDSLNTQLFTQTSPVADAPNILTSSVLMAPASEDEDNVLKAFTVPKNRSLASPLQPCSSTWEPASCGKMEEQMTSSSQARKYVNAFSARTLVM

Compound	outcome	AC50
CC(=O)c1ccccc1	inactive	–
CC1(C)C(=O)N(Cl)C(=O)N1Cl	inactive	–
NC(N)=O	inactive	–
Cn1cc[nH]c1=S	inactive	–
CCOC(N)=O	inactive	–
COS(C)(=O)=O	inactive	–
CCCCOC(=O)c1ccccc1	inactive	–
c1ccc2ncccc2c1	inactive	–
Nc1ccn([C@@H]2O[C@H](CO)[C@@H](O)[C@@H]2O)c(=O)n1	inactive	–
CCCCCCOC(=O)CC(CC(=O)OCCCCCC)(OC(=O)CCC)C(=O)OCCCCCC	inactive	–
CCCCCCCCCC	inactive	–
OC[C@H]1O[C@@H]2O[C@H]3[C@H](O)[C@@H](O)[C@@H](O[C@H]4[C@H](O)[C@@H](O)[C@@H](O[C@H]5[C@H](O)[C@@H](O)[C@@H](O[C@H]6[C@H](O)[C@@H](O)[C@@H](O[C@H]7[C@H](O)[C@@H](O)[C@@H](O[C@H]1[C@H](O)[C@H]2O)O[C@@H]7CO)O[C@@H]6CO)O[C@@H]5CO)O[C@@H]4CO)O[C@@H]3CO	inactive	–
CCCCCCCCCCCCCCO	–	168 µM (active)
CC(C)CC(C)O (stereo not drawn)	inactive	–
COCc1nnc(-c2ccc[n+]([O-])c2)n1-c1c(Cl)c(Cl)cc2[nH]c(=O)c(=O)[nH]c12	inactive	–
O=C(O)CO	inactive	–
CCCCN1C(=O)[C@@H]([C@H](O)C2CCCCC2)NC(=O)C12CCN(Cc1ccc(Oc3ccc(C(=O)O)cc3)cc1)CC2	inactive	–
CCCCCCCCCCCCCCCCOS(=O)(=O)O	inactive	–
NC(=O)N1c2ccccc2C=Cc2ccccc21	inactive	–
O=C(N[C@H](CO)[C@H](O)c1ccc([N+](=O)[O-])cc1)C(Cl)Cl	inactive	–
CCCCCCCC/C=C\CCCCCCCC(=O)OC[C@@H](O)[C@H]1OC[C@H](O)[C@H]1O	inactive	–
CNC(C)=O	inactive	–
OCC(CO)(CO)CO	inactive	–
O=S1(=O)CCCO1	inactive	–
C=CN1CCCC1=O	inactive	–
Cn1c(=O)c2[nH]cnc2n(C)c1=O	inactive	–
O=C(O)c1ccc2c(c1)nc(C(=O)NC1CCN(C3CC3)CC1)n2Cc1cc(-c2ccc(Cl)s2)on1	inactive	–
CC(C)CCCCCCOC(=O)C1CCCCC1C(=O)OCCCCCCC(C)C (stereo not drawn)	inactive	–
